# “And” between values parts separate entries of the source, which are not always exact repeats. Equal values may be shown once. Screen size: about 150,000 compounds; about 540 (0.36%) showed an effect of 50% or more. The sample holds strong results, similar compounds and a random draw of the others, so the mix is not that of the screen.
# Test system: Plasmodium falciparum
# Experiment: Primary screen in NF54 nanoGlo assay, in single point, at 2uM, 72h; a lower Z score goes with more inhibition
# Assay type: functional, Erythrocyte
# Conditions: timepoint 72 hour
Compound,% Inhibition [%],Z score,% Inhibition (2 µM)
Cc1cc(=O)c(C(=O)Nc2ccnc(NC(=O)OC(C)(C)C)c2)c[nH]1,-2,0.38,–
S=c1cc(-c2ccccc2)n(CCCc2ccccc2)c2c1CCCC2,-6,0.85,–
COc1cccc(-c2nc(C)c(C(=O)Nc3n[nH]c(CC(C)C)n3)s2)c1,–,–,82% and 77%
COc1ncnc2c1CN(C(=O)NCC1(Cc3ccccc3)CCC1)CC2,29,1.68,–
COc1ccc([C@@H](CC(=O)NCc2ccc(F)cc2)c2c[nH]c3ccccc23)c(OC)c1,3,-0.42,–
Oc1ccccc1-c1cc(-c2ccccc2)c2c(ccc3ccccc32)n1,-5,0.64,–
COc1cn(CC(=O)NC2CCN(Cc3ccccc3)CC2)c(CN2CCOCC2)cc1=O,7,-0.83,–
Cc1ccc(C)c(N/C(=N\OCc2ccc(Cl)cc2)c2nonc2N)c1,-1,0.28,–
COC1(C)CC(N(C)C(=O)[C@@H]2Cc3cncn3C(=O)N2)C1(C)C (stereo partly specified),-3,0.52,–
CCN1CCN(c2cccc(NC(=O)c3cc(F)cc4c(=O)c5cc(F)ccc5[nH]c34)c2)CC1,95,-17.54,–
CC(=O)c1cccc(-c2ccc3c(cnn3CC(=O)Nc3ccnn3C)c2)c1,-12,1.94,–
Clc1cccc(-c2ccc(CN3CCN([C@H]4CCNC4)CC3)o2)c1,-17,1.55,–
O[C@@H](Cc1ccc2ccccc2n1)c1ccccc1,33,0.78,–
NC(=O)Cc1nc(CC(F)(F)F)n(C2CCCCC2)n1,0,0.02,–
C[C@H]1[C@@H]2[C@@H](O)C([C@H](C)C(=O)NC3CCCC3)CC[C@@]2(C)CC[C@@H]1NC(=O)c1ccc(C#N)cc1 (stereo partly specified),37,1.5,–
Cc1ccccc1NC(=O)CN1CCN(Cc2ccccc2)S1(=O)=O,-18,1.6,–
COc1ccc(CCNC(=O)N2CC=C(C(F)(F)F)CC2)cc1F,6,-1.17,–
O=C(c1cc(-c2ccccc2)n[nH]1)N1CCC(N2CCC(Oc3ccccc3F)CC2)CC1,-12,1.48,–
CC1=C[C@@H](c2ccc(Cl)cc2)n2nc(NC(=O)c3ccccc3)nc2N1,-6,1.14,–
Cc1cc(C(=O)Nc2nc(C)cs2)on1,-13,2.13,–
Cc1ccc(S(=O)(=O)N2CCC([C@H](NC(=O)c3ccccc3)C(=O)N3CCCC3)CC2)cc1,-14,1.34,–

Compound,% Inhibition [%],Z score,% Inhibition (2 µM)
Cc1c(Cl)cccc1NC(=O)c1sccc1S(=O)(=O)N1CCc2ccccc2C1,1,-0.1,–
COc1ccccc1N(CC(=O)N[C@H](C)c1ccccc1)S(=O)(=O)c1ccc(C)cc1,1,-0.13,–
Cc1nccn1CC(=O)N[C@@H](C)C1=CCCCC1,3,-0.38,–
CCN(C)C1(CNC(=O)c2ccc(-c3cc(F)ccc3O)cc2)CCCC1,55,-0.99,–
OC[C@H]1CCCN(CCNc2ccc3cc(Cl)ccc3n2)C1,12,-1.36,–
CCN(CC)C(=O)c1cnc2snc(C)c2c1N1CCC(C(=O)Nc2c(C)cc(C)cc2C)CC1,54,-10.3,–
OC1CCC(NC(=NC2CC2)NCc2ccccc2F)CC1 (stereo unspecified),-9,1.4,–
Cc1ccn2c(C(=O)NCc3cc(F)ccc3C)nnc2n1,-17,3.23,–
Cc1cc(=O)[nH]c(-n2nc(C3CC3)cc2NC(=O)c2ccc(C(C)(C)C)cc2)n1,57,-4.8,–
O=C(NCCCOCC(F)(F)F)NC1CCCC2OCCC12 (stereo unspecified),-14,1.44,–
Cc1ccccc1OC[C@@H](O)CN(C(C)C)C(C)C,-2,0.31,–
CC(C)[C@H](NC(=O)[C@H](Cc1ccccc1)n1cnnn1)c1nc2ccccc2[nH]1,-15,1.85,–
CC(=O)N[C@H]1C[C@@H](c2cc(NCCCc3cccnc3)nc(C)n2)C1,-15,2.91,–
COc1cccc(C(=O)N2CCN(C(=O)Cn3cc(Cl)cn3)CC2)c1,-4,0.42,–
COc1ccc(C2N[C@H](C(=O)O)Cc3c2[nH]c2ccccc32)cc1 (stereo partly specified),-14,2.25,–
O=C1NCCCN1C1CCN(Cc2ccc(Cl)c(C(F)(F)F)c2)CC1,10,-1.75,–
Cc1ccsc1CN(Cc1ccccc1)C(=O)CN(C(=O)C1CCCC1)C1CCCCC1,-2,0.35,–
CC(C)N(CC(=O)Nc1nccs1)Cc1ccccn1,65,-10.08,–
CN(CCO)C[C@@H]1CN(C(=O)C2(c3ccccc3)CCCC2)C[C@@H]1CO,-27,2.7,–
C[N+]1(CCCC(=O)c2ccc3c(c2)OCCO3)CCC(c2ccccc2)C1 (stereo unspecified),73,-8.3,–
Cc1cccc(OC2CN([C@@H](C)CCN(C)C)C2)c1,-19,2.04,–

Compound,% Inhibition [%],Z score,% Inhibition (2 µM)
CCc1c2c(=O)n(-c3nc4ccccc4s3)[nH]c2cc(=O)n1CCCN1CCOCC1,81,-10.48,–
CCc1ccccc1C(=O)OCc1nccn1C,-3,0.26,–
O=C(Cc1ccc(N(Cc2cccc(F)c2)C(=O)C2CCCC2)cc1)NCCN1CCCC1,25,-2.85,–
Cc1ccc(S(=O)(=O)N2CCO[C@@H](COc3ccccc3)C2)c(C)c1NS(C)(=O)=O,0,0.05,–
COc1cccc(NC(=O)Cn2ccc3ccc(-c4nnc(C)o4)cc32)c1,7,-0.81,–
N#Cc1ncn(C[C@H]2CCC3(CCCCC3)O2)c1C#N,-10,1.82,–
CCn1cc(-c2n[nH]cc2C(=O)N2CCN(CC(C)C)C(=O)C2)cn1,3,-0.32,–
CNC(=O)[C@H](CNC(=O)c1ccc(=O)[nH]n1)Cc1ccc(F)cc1C,-8,1.4,–
O=C(Nc1nc(C(=O)N2CCN(c3ncccn3)CC2)co1)c1ccsc1,-2,0.31,–
CC(C)c1cc(-c2nc(-c3ccccn3)no2)[nH]n1,-11,1.24,–
Cc1ccccc1C(=O)N1[C@H](C(=O)NC2CC2)COC12CCN(C(=O)c1ccc(F)cc1)CC2,-2,0.23,–
CN(C)Cc1ccc(NC(=O)c2cc(F)cc3c(=O)c4cc(F)ccc4[nH]c23)cc1,77,-11.59,–
Cc1cccc(OCCN2C(=O)N[C@@]3(CCCCc4ccccc43)C2=O)c1,4,-0.78,–
Cn1c(-c2ccc(Br)cc2)c[n+](CC(=O)c2ccc(Br)cc2)c1N,41,0.35,–
Cc1c(F)cccc1-c1ccc(CNc2cccc(CN3CCC(O)CC3)c2)o1,8,-0.88,–
CCN1CCN([C@H]2CCN(c3cc(Cl)ccc3C#N)C2)CC1,-9,1.34,–
CC(C)c1ocnc1C(=O)NC[C@H]1[C@H](c2ccccc2)C1(F)F,-3,0.47,–
O=C1C[C@]2(CC2(c2ccccc2)c2ccccc2)C(=O)N1c1cccc(Br)c1,19,-3.6,–
Cc1cc(C)cc(N(CCC#N)C(=O)CN2CCC[C@H]2c2ccc3c(c2)OCCCO3)c1,-2,0.18,–
CCc1cc(NC(=O)Cc2ccc(OC)cc2)nn1-c1ccc(OC)cc1,-2,0.3,–
CC(C)CCn1nnnc1[C@]1(N(C)C)CCCN(C(=O)c2cccn2C)C1,92,1.07,–

Compound,% Inhibition [%],Z score,% Inhibition (2 µM)
Cn1n[n+](CC(=O)Nc2ccccc2Cl)c2ccccc21,41,-0.29,–
CN1CC[C@@H](CNC(=O)c2ccnc3c2ncn3C)[C@@H]1c1cccnc1,1,-0.18,–
CC(=O)N(CC[C@]1(Cc2ccccc2Cl)CCOC(C)(C)C1)Cc1ccco1,32,1.22,–
COc1ccc(Cl)cc1N(Cc1ccccc1)Cc1ccccc1,-2,0.32,–
CN(C)c1noc(CN2CCc3ccc(F)cc3C2)n1,51,-2.97,–
c1cc(-c2nc3ccccc3o2)cc(-c2nc3ccccc3o2)c1,-13,2.52,–
CCNc1nc(C)cc(Nc2ccc(NS(=O)(=O)c3c(C)noc3C)cc2)n1,86,-8.65,–
COc1ccc([C@H]2CC(=O)Nc3cccc4c3c2cn4Cc2ccccc2)cc1,-4,0.51,–
COc1nc(-c2cccc(C(=O)NCC3CCOCC3)c2)ncc1F,70,-12.03,–
N#Cc1cccc(-c2ccnc(N[C@H]3CO[C@H]4[C@@H]3OC[C@@H]4NC(=O)c3ccc(C(F)(F)F)cc3)n2)c1,-7,1.07,–
OCc1cc(CN[C@H]2CCCNc3ccccc32)ccc1F,4,-0.52,–
COc1ccc(-c2cc3n(n2)C[C@@](C)(C(=O)NCc2ccccc2)N(Cc2ccccc2Cl)C3=O)cc1,17,-2.69,–
Cc1cc(C)c(C(=O)N2C[C@H](F)C[C@H]2C(N)=O)o1,1,-0.13,–
CC(C)c1nc(O)cc(CN2CCCCC2)n1,33,1.16,–
COc1ccc(-c2cc3n(n2)CCC(=O)N3Cc2ccc(C(=O)NCCN3CCCCC3)cc2)cc1,10,-1.2,–
COc1ccc(-c2c(C(F)(F)F)n[nH]c2-c2ccc(OCc3ccccc3F)cc2O)cc1,79,-11.69,–
c1cc(Oc2ccc3nnnn3n2)cc(-c2nnco2)c1,-14,1.28,–
O=S(=O)(CCCOc1ccccc1)NC[C@H]1CCCN1c1ccccc1,-13,2.45,–

# Source: ChEMBL document CHEMBL4888484, “Replenishing the malaria drug discovery pipeline: Screening and hit evaluation of the MMV Hit Generation Library 1 (HGL1) against asexual blood stage Plasmodium falciparum ,using a nano luciferase reporter read-out” (2022)
